Test results: PubChem BioAssay AID2783 (National Center for Advancing Translational Sciences (NCATS), 2010)
Results filed as inconclusive are left out. Activity calls are given as the source filed them. The call rests on the fitted dose curve; in most records, active means well fitted inhibition curve with a large enough effect in the polarisation, with a control signal flat (not every such curve was filed as active); inconclusive means small, poorly fitted or top-dose-only effect, or effect the other way, or a change in a side signal; inactive means no such curve, though single readings can be large or run the other way; the % refers to the polarisation.

target: Menin (Homo sapiens) (UniProt O00255); test: Confirmation of Inhibitors Targeting the Menin-MLL Interaction in MLL Related Leukemias: Competition With Fluorescein Labeled MLL-derived Peptide; conditions: Fluorescence polarization, fluorescein-MLL peptide displacement from menin; series mostly up to 100 µM
Sequence (O00255 whole entry, looked up): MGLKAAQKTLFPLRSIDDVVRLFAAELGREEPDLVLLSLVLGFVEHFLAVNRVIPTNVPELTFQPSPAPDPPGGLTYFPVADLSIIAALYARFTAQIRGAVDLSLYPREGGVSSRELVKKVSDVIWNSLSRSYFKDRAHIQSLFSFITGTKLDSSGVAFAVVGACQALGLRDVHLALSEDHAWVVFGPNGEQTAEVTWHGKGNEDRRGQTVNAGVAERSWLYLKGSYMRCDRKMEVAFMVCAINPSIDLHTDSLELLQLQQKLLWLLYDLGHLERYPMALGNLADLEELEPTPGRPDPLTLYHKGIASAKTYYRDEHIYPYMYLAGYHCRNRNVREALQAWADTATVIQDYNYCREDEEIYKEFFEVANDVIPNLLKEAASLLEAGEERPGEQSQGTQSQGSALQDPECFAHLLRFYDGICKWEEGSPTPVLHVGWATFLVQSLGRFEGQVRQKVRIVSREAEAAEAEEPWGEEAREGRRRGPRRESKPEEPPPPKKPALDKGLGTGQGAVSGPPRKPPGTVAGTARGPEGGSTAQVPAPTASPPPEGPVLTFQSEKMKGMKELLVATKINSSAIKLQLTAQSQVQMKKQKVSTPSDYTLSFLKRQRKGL

Row | SMILES | outcome
1 | CCCCCn1c(=O)c(C(=O)Nc2nc(CC(=O)OCC)cs2)c(O)c2ccccc21 | inactive
2 | CC[C@]12C=CCN3CC[C@@]4(c5ccc(OC)cc5N(C)[C@H]4[C@@](O)(C(=O)OC)[C@@H]1OC(C)=O)C32 (stereo not given in full) | inactive
3 | COc1ccc(C(O)P(=O)(Oc2ccccc2)Oc2ccccc2)cc1 (stereo not given) | inactive
4 | CCCCn1c(=O)c(C(=O)Nc2ccsc2C(=O)OC)c(O)c2ccccc21 | inactive
5 | CCOC(=O)Cc1csc(NC(=O)c2c(O)c3ccccc3n(CCC(C)C)c2=O)n1 | inactive
6 | O=C1NC(=O)C(=Cc2ccc3ccccc3c2)C(=O)N1 | inactive
7 | O=C(O)CN1C(=O)CN=C(c2ccccn2)c2cc(Cl)ccc21 | inactive
8 | CCOP(=O)(OCC)C(NC(=O)c1ccccc1C)C(Cl)(Cl)Cl (stereo not given) | inactive
9 | O=C(Nc1ccc2ccccc2c1)c1nn(C23CC4CC(CC(C4)C2)C3)cc1Br | inactive
10 | O=c1oc2ccccc2c(O)c1C(c1ccccn1)c1c(O)c2ccccc2oc1=O | inactive
11 | Cc1cc(C(=O)NP(=O)(N2CCOCC2)N2CCOCC2)c(C)n1C1CC1 | inactive
12 | OC12C3C4CC5C6C4C1C6C(C53)N2CCc1cccc(F)c1 (stereo not given) | inactive
13 | C[C@@H]1CC[C@@]2(NC1)O[C@H]1C[C@H]3[C@@H]4CC=C5C[C@@H](O)CC[C@]5(C)[C@H]4CC[C@]3(C)[C@H]1[C@@H]2C | inactive
14 | COc1cc(/C=N/n2cnnc2)ccc1OC(=O)N(C)C | inactive
15 | C[N+](C)(C)CC#CCN1CCCC1=O | inactive
